Test results from PubChem BioAssay AID602410 (Johns Hopkins Ion Channel Center, 2012).
Screen size: about 340,000 compounds; about 2,800 (0.82%) were called active.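 Rule for the calls: active = B-score under library mean minus 4 SD, starting fluorescence ratio at most library mean plus 5 SD; inactive = the rest.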 The sample as a whole holds a higher share of actives than the screen did.

Each compound was assayed against Potassium channel subfamily K member 3 (Homo sapiens) (UniProt O14649) (assay: blockers of TASK1 two-pore potassium channel – CHO cells, FluxOR thallium flux, B-score, primary screen (AID 602410;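 for B-score: more negative B-score means stronger inhibition of thallium flux through KCNK3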)). Conditions: CHO-KCNK3 thallium flux, FluxOR fluorescence, at 10 µM; hits give low values.
Sequence of Potassium channel subfamily K member 3 (Homo sapiens) (O14649 whole entry, looked up): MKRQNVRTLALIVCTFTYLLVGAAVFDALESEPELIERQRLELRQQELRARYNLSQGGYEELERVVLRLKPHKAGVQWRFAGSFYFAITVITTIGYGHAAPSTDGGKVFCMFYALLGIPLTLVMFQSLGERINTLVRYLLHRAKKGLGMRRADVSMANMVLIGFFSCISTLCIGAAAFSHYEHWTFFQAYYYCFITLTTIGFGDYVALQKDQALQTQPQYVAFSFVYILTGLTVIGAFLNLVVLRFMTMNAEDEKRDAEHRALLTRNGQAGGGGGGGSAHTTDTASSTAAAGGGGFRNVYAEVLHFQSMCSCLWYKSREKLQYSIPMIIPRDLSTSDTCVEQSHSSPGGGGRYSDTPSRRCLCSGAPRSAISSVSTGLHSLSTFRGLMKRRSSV

Row | SMILES | B-score
1 | COc1ccc2c(c1)c(=O)c(C(=O)c1ccc(Cl)cc1)cn2CC(=O)Nc1ccc(F)cc1 | inactive
2 | N#Cc1nc(Cc2cccc3ccccc23)oc1NCc1ccc2c(c1)OCO2 | -13.5 (active)
3 | CN(c1ccccc1)S(=O)(=O)c1cccc(NC(=O)Cc2c(F)cccc2Cl)c1 | inactive
4 | C/C(CC(C)C)=N\Oc1nc(C)cc(C)n1 | inactive
5 | O=C(COc1ccccc1F)Nc1nc(-c2ccccn2)cs1 | inactive
6 | CCOc1ccc(C2c3[nH]c4ccccc4c3CCN2Cc2cn(CC)nc2C)cc1 (centres undefined) | inactive
7 | COc1ccccc1Oc1ccc(N2CC(C(=O)OCC(=O)c3ccc(F)cc3)CC2=O)cc1 (centres undefined) | inactive
8 | COc1ccc(NC(=O)c2sc3nc(C)nc(N4CCN(c5ccccn5)CC4)c3c2C)c(OC)c1 | inactive
9 | COc1ccc(C2NCCCC2c2ccccc2)cc1 (centres undefined) | inactive
10 | N#Cc1c(NC(=O)CSc2nc3ccccc3c(=O)n2Cc2ccco2)sc2c1CCCC2 | inactive
11 | CCOC(=O)CSc1nc2c(sc(=S)n2CCc2ccccc2)c(=O)n1Cc1ccco1 | -9.18 (active)
12 | Clc1cccc(-c2nc(NCC3CCCO3)c3ccccc3n2)c1 (centres undefined) | -10.2 (active)
13 | CCN1CCN(c2c(Cl)cccc2NC(=O)c2ccc(Br)o2)CC1 | inactive
14 | CN1CCc2ccccc2C1Cc1ccccc1NC(=O)c1sc2ccccc2c1Cl (centres undefined) | -9.31 (active)
15 | COc1ccccc1N1CCN(/N=C/c2ccc(O)cc2O)CC1 | inactive
16 | NS(=O)(=O)c1ccc(CCNC(=O)COC(=O)COc2cccc(C(F)(F)F)c2)cc1 | inactive
17 | CN(CC(=O)NCCc1ccc(S(N)(=O)=O)cc1)CC(=O)Nc1ccc(F)c(F)c1F | inactive
18 | CSc1nsc(NC(=O)Nc2ccccc2)n1 | inactive
19 | Cc1c(NC(=O)CCC2CCCCC2)cc(C(=O)N2CCOCC2)cc1[N+](=O)[O-] | inactive
20 | Cc1cccc(C(=O)Nc2ccccc2N2CCN(c3ccc(F)cc3)CC2)c1 | -12.2 (active)
21 | O=C1c2ccccc2C2=Nc3ccccc3SC(c3ccccc3F)C12 (centres undefined) | -12.4 (active)
22 | CC(C)N(C(=O)CN1CCN(S(=O)(=O)c2ccc(Br)s2)CC1)C(C)C | inactive
23 | CC(C)Nc1nnc(SCC(=O)/C=C2\N(C)c3ccccc3C2(C)C)s1 | inactive
24 | Cc1cc(OCCCN2CCN(Cc3ccccc3)CC2)ccc1[N+](=O)[O-] | inactive
25 | CN1CCN(CCCNC(=O)c2cc3c(=O)oc4ccccc4c3s2)CC1 | inactive
26 | O=C(Nc1ccccc1C(=O)N1CCCCC1)c1ccco1 | inactive

Row | SMILES | B-score
27 | O=C(O)/C=C\C(=O)Nc1ccc(OCc2ccccc2)cc1 | inactive
28 | Cc1csc2nc(O)c(C(=O)NCCN3CCOCC3)c(=O)n12 | inactive
29 | COc1cccc(C(=O)Nc2cc3c(cc2Br)OCCCO3)c1 | inactive
30 | CN1CCN(CCCNC(=O)c2ccc(/C=C3\Oc4ccccc4N(Cc4ccc(Cl)cc4)C3=O)cc2)CC1 | inactive
31 | COc1ccc(Nc2ncnc3sc(-c4ccccc4)cc23)c(OC)c1 | -12 (active)
32 | CN(C)S(=O)(=O)c1ccc(NC(=O)COC(=O)Cn2[nH]c(=O)c3ccccc3c2=O)cc1 | inactive
33 | CCC(C)(C)NC(=O)c1cc([N+](=O)[O-])ccc1N1CCCCC1 | inactive
34 | C=CCn1c(SCc2ccc(C(=O)NCCO)cc2)nc2ccccc2c1=O | inactive
35 | COc1c(N2CCN(C(=S)Nc3ccccc3F)C(C)C2)c(F)cc2c(=O)c(C(=O)O)cn(C3CC3)c12 (centres undefined) | inactive
36 | Cc1nn(CC(=O)Nc2nc3ccccc3s2)c(C)c1[N+](=O)[O-] | -10.5 (active)
37 | Cc1ccc(OCCOc2cccc(/C=N/NC(N)=O)c2)cc1 | inactive
38 | N#C/C(=C\C1=C(N2CCOCC2)C(=C\c2ccccc2)/CC1)C(=O)Nc1ccccc1F | inactive
39 | Cc1ccccc1C(OCC(O)CN1CCCCC1CCO)c1ccccc1 (centres undefined) | inactive
40 | COc1cc(NC(=O)COC(=O)c2cnc(C)cn2)c(C)cc1[N+](=O)[O-] | inactive
41 | O=C(Nn1c(SCc2ccc([N+](=O)[O-])cc2)nc2ccccc2c1=O)c1ccc(F)cc1 | -9.24 (active)
42 | COc1cccc(NC(=O)CN(C)C(=O)/C=C/c2cn(-c3ccccc3)nc2-c2cccs2)c1 | -10.7 (active)
43 | Cc1cc(C(=O)NCCc2ccc(Cl)cc2)n(-c2ccccc2)n1 | inactive
44 | CCNC(=O)CC1C(=O)N(c2ccc(OC)cc2)C(=O)N1CCOC (centres undefined) | inactive
45 | COc1ccc(N(CC(=O)Nc2cc(OC)ccc2OC)S(=O)(=O)c2c(C)noc2C)cc1 | inactive
46 | Cc1ccc(NC(=O)COc2ccc(/C=N\NC(=O)c3cccnc3)cc2)cc1C | inactive
47 | Cc1nc(N2CCOCC2)c2c(C)c(C(=O)Nc3ccc(C(F)(F)F)cc3)sc2n1 | -8.85 (active)
48 | O=S(=O)(Nc1ccc(O)c2ccccc12)c1ccc(OC(F)(F)F)cc1 | inactive
49 | CSc1cccc(NC(=S)N(Cc2ccccc2)Cc2ccccn2)c1 | inactive
50 | CS(=O)(=O)N(CC(=O)N1CCc2ccccc2C1)c1ccc(Br)cc1 | inactive
51 | Cc1cccc(N=C2NC(=O)CS2)c1C | inactive
52 | Cc1ccccc1NC(=S)NNC(=O)c1cccc(Br)c1 | inactive

Row | SMILES | B-score
53 | CCC(C)(C)NC(=O)/C=C/c1cc(OC)c(OC)c(S(=O)(=O)N2CCc3ccccc32)c1 | inactive
54 | N[C@@H](Cc1ccccc1)C(=O)N1CCC(C(=O)NCC(=O)Nc2ccc(F)cc2)CC1 | inactive
55 | CCC(C)(C)n1nnnc1C(c1ccc(OC)c(OC)c1)N1CCN(C(=O)c2ccco2)CC1 (centres undefined) | inactive
56 | CCN1CCN(CCNC(=O)c2ccc(/C=C3/Sc4ccccc4N(Cc4cccc(C)c4)C3=O)cc2)CC1 | -11.5 (active)
57 | O=S(=O)(O)CCN1CCOCC1 | inactive
58 | CCCC(C)c1nnc(NC(=O)C2CC(=O)N(c3ccc(OCC)cc3)C2)s1 (centres undefined) | inactive
59 | c1n[nH]c(NCc2ccc3c(c2)OCO3)n1 | inactive
60 | COc1ccc(F)cc1C(=O)C1CCCN(C(=O)CCc2ccccn2)C1 (centres undefined) | inactive
61 | COC(=O)c1ccccc1N=Nc1c(C)[nH][nH]c1=O | inactive
62 | O=[N+]([O-])c1ccc(N/N=C2/CCCCC2c2ccccn2)c([N+](=O)[O-])c1 (centres undefined) | inactive
63 | CCOC(=O)c1sc(-c2cccc([N+](=O)[O-])c2)cc1N | inactive
64 | Cc1ccc(C(C)C)cc1OCC(=O)Nc1ccccc1N1CCCC1 | inactive
65 | COc1cc(C)c(Cl)cc1S(=O)(=O)n1ccnc1 | inactive
66 | COc1cc(C(=O)NCC(=O)N2CC=C(c3ccccc3)CC2)cc(OC)c1OC | inactive
67 | CCOC(=O)c1cccc(NC(=O)CN(c2ccc(C)cc2)S(=O)(=O)c2c(C)noc2C)c1 | -8.84 (active)
68 | CCN(CC(=O)Nc1ccc2c(c1)OCCO2)Cc1cc(=O)oc2cc(C)c(C)cc12 | -8.72 (active)
69 | CC(C)N(Cc1ccccc1)C(=O)COC(=O)c1cnccn1 | inactive
70 | Cc1cccc(NC(=O)c2ccc(S(=O)(=O)N(C)c3ccccc3)cc2)n1 | inactive
71 | c1ccc(C(c2ccccc2)N2CCN(Cc3nnnn3C3CCCCC3)CC2)cc1 | -10.8 (active)
72 | O=C(c1cc(-c2ccc(O)cc2)on1)N1CCCc2ccccc21 | -9.08 (active)
73 | Cc1ccc(C)c(C(=O)COC(=O)Cn2[nH]c(=O)c3ccccc3c2=O)c1 | -9.1 (active)
74 | Cc1cccc(N(Cc2ccccc2)C(=O)c2cc(S(=O)(=O)N3CCOCC3)ccc2F)c1 | inactive
75 | CC(=O)NCCC(=O)Nc1cc(S(=O)(=O)N2CCCCC2)ccc1Oc1cccc(C)c1 | inactive
76 | CCCNC(=O)CSc1nc(Cc2ccccc2)nc2ccccc12 | inactive
77 | O=C1OC(Oc2ccc(Br)cc2)(c2ccccc2)c2ccccc21 (centres undefined) | -10.1 (active)
78 | COc1ccc(CNC(=O)C2CCC(CNc3c(N4CCOCC4)c(=O)c3=O)CC2)cc1 (centres undefined) | inactive

Row | SMILES | B-score
79 | Cc1ccc(CS(=O)(=O)CCC(=O)NC2CC2)cc1 | inactive
80 | Cc1nc(CNS(=O)(=O)c2cc([N+](=O)[O-])ccc2C)cs1 | inactive
81 | COc1ccc(CN(C)C(=O)c2cc(-c3ccc(C)cc3C)nc3ccccc23)c(OC)c1OC | -12.7 (active)
82 | COc1ccc(S(=O)(=O)NCCCCOc2ccc(Cl)cc2)cc1 | -9.65 (active)
83 | CCOC(=O)N1CCN(Cc2nc3cc(NC(=O)CC)ccc3n2CC)CC1 | inactive
84 | CCOc1ccc(CN(Cc2ccco2)C(c2cccs2)c2nnnn2C(C)(C)C)cc1 (centres undefined) | -10.5 (active)
85 | Cc1c(C(=O)N2CCCc3ccccc32)sc2nc(-c3ccccc3)cn12 | -9.27 (active)
86 | COC(=O)[C@@H]1CC(O)CN1C(=O)C12CC3CC(CC(C3)C1)C2 (some centres undefined) | inactive
87 | COCCNC(=O)Cn1cc(C(=O)c2cccs2)c2ccccc21 | inactive
88 | CCN(CC(=O)NCc1ccc(F)cc1)S(=O)(=O)c1ccc(Cl)s1 | inactive
89 | O=C(Nc1ccccc1N1CCCC1)c1ccc(F)c(S(=O)(=O)N2CCOCC2)c1 | inactive
90 | O=C(O)Cc1csc(NC(=O)CSc2nnnn2-c2ccc(O)cc2)n1 | inactive
91 | C=CCSc1nc(Cc2ccc(Cl)cc2)nc2ccccc12 | inactive
92 | O=C1c2ccccc2C(Nc2ccc3c(c2)OCCO3)N1Cc1ccco1 (centres undefined) | inactive
93 | CCOC(=O)[C@@H]1[C@H]2COc3ccc(Br)cc3[C@H]2N2C(=O)N(c3ccc(C)cc3)C(=O)[C@@]12C | inactive
94 | COc1ccccc1-c1c(C#N)c(N)nc2c1CCC2 | inactive
95 | COc1nc(NCc2ccc(Cl)cc2)nc(OC)n1 | inactive
96 | Cc1cc(NC(=O)C(C)SCC(=O)Nc2ccccc2N2CCCCC2)no1 (centres undefined) | inactive
97 | O=C(NCCc1ccccc1)c1cccc(NC(=O)c2ccccc2)c1 | inactive
98 | Cc1ccc2nc(NC(=O)C3CSC4(C)CCC(=O)N34)sc2c1 (centres undefined) | inactive
99 | CC(=O)Nc1ccc(NC(=O)CN2CCCC(C)C2)c(Cl)c1 (centres undefined) | inactive
100 | COc1ccc(S(=O)(=O)c2c[nH]c(=S)[nH]c2=O)cc1Cl | inactive
101 | COc1ccc(C(=O)c2c3ccc([N+](=O)[O-])cc3[n+]([O-])n2CCCN)cc1 | inactive
102 | O=C(NNS(=O)(=O)c1ccccc1C(F)(F)F)c1cc2ncc(C(F)(F)F)cc2s1 | inactive
103 | CN(C)S(=O)(=O)c1cccc(NC(=O)Cc2ccsc2)c1 | inactive
104 | Cc1cc(Br)ccc1NC(=O)c1sc2ncn(CC(=O)N3CCN(c4ccccn4)CC3)c(=O)c2c1C | inactive
